Screening data (PubChem)
TRPV1 agonist: human TRPV1 agonism; 320,000 compounds, 0.19% hits; Q8NER1; TRPV1-expressing cells, Fluo-8 calcium influx, agonist mode; activation, % at 8.33 µM; in the data active means activation above about 80%; inconclusive means between about 30% and that limit; further: 0% is about no effect
Target sequence (Q8NER1 whole entry, looked up): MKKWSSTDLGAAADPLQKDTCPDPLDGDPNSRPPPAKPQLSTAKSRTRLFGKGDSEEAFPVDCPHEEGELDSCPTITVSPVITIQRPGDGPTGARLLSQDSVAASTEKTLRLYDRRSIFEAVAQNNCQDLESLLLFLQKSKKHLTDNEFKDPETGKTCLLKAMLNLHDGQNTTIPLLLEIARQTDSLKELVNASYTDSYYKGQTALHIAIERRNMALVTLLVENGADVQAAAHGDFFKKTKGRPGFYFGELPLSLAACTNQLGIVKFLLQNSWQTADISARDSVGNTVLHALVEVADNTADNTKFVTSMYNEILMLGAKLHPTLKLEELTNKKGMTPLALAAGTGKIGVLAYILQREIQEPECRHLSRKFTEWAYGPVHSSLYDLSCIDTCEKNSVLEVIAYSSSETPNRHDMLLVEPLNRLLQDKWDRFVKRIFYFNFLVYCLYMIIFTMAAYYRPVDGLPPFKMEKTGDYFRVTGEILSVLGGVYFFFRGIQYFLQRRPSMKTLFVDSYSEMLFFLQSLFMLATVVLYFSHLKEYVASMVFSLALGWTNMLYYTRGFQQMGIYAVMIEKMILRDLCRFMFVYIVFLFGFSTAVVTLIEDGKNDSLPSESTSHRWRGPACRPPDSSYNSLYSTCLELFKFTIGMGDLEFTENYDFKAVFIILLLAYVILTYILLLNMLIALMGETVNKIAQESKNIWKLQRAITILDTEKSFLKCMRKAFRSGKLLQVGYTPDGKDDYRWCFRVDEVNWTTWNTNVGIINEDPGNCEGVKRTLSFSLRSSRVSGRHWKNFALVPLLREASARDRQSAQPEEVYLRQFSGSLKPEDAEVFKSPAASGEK
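TRPV1-expressing cells were cultured overnight at 35.5C and loaded with Fluo-8 calcium dye for 40 to 90 min at room temperature. After a 10 s baseline, compound was added and calcium influx was read kinetically for 3 min (ex 480/em 520 nm).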
TRPV1 potentiator: human TRPV1 potentiation. TRPV1-expressing cells, Fluo-8 calcium influx, capsaicin EC20 potentiation. Q8NER1. potentiation, % at 8.33 µM. AID 540277. 320,000 compounds, 0.02% hits; in the data active means potentiation above about 80%; inconclusive means between about 30% and that limit; further: 0% is about no effect
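Fluo-8 calcium influx in TRPV1-expressing cells, kinetic read (ex 480/em 520 nm). Compound added and read 3 min for agonist activity, followed by capsaicin at EC20 final and 2 min further read for enhancement.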
KCNH2 3.1 block: inhibitors of human KCNH2 3.1 potassium channel isoform; 340,000 compounds, 0.95% hits; AID 720553; activity change, % (tested at about 1.8 µM); U2OS KCNH2 3.1, thallium flux FluxOr; stronger effect = lower value;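 active means maximum activity change below -70%; inconclusive means maximum activity change from -70% to -50%; inactive means maximum activity change above -50%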;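 further: thallium influx rate constant from kinetic fluorescence after stimulation buffer; on the % scale 0 is the no-effect control and ±100 the full control effect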
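Thallium flux read-out: FluxOr dye with Red40 quencher in HBSS/HEPES, 45 min at RT. Rate constants from kinetic reads were normalized to positive and negative DMSO controls. Cells: U2OS virally expressing the 3.1 isoform.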
hERG WT inh: inhibitors of human wildtype KCNH2 potassium channel; Q12809; U2OS, BacMam KCNH2, thallium flux FluxOr; stronger effect = lower value; activity change, % at 1.84 µM; 340,000 compounds, 0.37% hits;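 active means maximum activity change below -70%; inconclusive means maximum activity change between -70% and -50%; inactive means maximum activity change above -50%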; further: on the % scale 0 is the no-effect control and ±100 the full control effect
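U2OS cells transduced with wild-type KCNH2 virus are loaded with FluxOr dye for 45 min, and thallium flux is measured in kinetic reads before and after stimulation buffer. Rate constants are normalized to DMSO controls.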
* = called active by the depositor. Hits are enriched below; roughly 1.3% of the tested compounds scored in any of these assays.

CCOc1ccc(N2CC(O)(c3cccs3)[N+]3=C2CCCC3)cc1 (stereo unspecified) was read as TRPV1 agonist -1, TRPV1 potentiator 5, KCNH2 3.1 block -102* and hERG WT inh inconclusive.
For CCCOc1ccc(C(=O)N2CCN(c3ccc(NC(=O)CC)cc3Cl)CC2)cc1 the results were TRPV1 agonist -4, TRPV1 potentiator 0, KCNH2 3.1 block -86* and hERG WT inh -48.
Screening O=C(NCc1ccco1)/C(=C/c1ccccc1)NC(=O)c1ccco1 returned TRPV1 agonist -2, TRPV1 potentiator -13, KCNH2 3.1 block -2 and hERG WT inh -92*.
For Cc1ccc(OCC(O)CN2CCc3ccccc3C2)c(C)c1 (stereo unspecified) the results were TRPV1 agonist 1, TRPV1 potentiator inconclusive, KCNH2 3.1 block -22 and hERG WT inh 14.
C[C@@H]1CN([C@H](C)CO)C(=O)CCCn2nncc2CO[C@H]1CN(C)C(=O)Nc1cccc2ccccc12 was read as KCNH2 3.1 block 13 and hERG WT inh 12.
Screening Cc1cc(=O)[nH]c(SCC(=O)Nc2nonc2C)n1 returned TRPV1 agonist 0, TRPV1 potentiator 23, KCNH2 3.1 block -3 and hERG WT inh -3.
For O=C(COc1ccccc1)NCC(=O)N1CCCCCC1 the results were TRPV1 agonist 1, TRPV1 potentiator -8, KCNH2 3.1 block 0 and hERG WT inh -9.
Screening CCN(CC(=O)NCC1CCCO1)S(=O)(=O)c1ccc(Cl)cc1 (stereo unspecified) returned TRPV1 agonist 2, TRPV1 potentiator -7, KCNH2 3.1 block 1 and hERG WT inh -80*.
`COc1ccccc1N1CCN(Cc2c[nH]c3ccccc23)CC1` gave TRPV1 agonist 2, TRPV1 potentiator -9, KCNH2 3.1 block -32 and hERG WT inh 35.
`CCC(=O)N1CCN(c2ccc(NC(=O)c3ccco3)cc2Cl)CC1` gave TRPV1 agonist 7, TRPV1 potentiator -5 and hERG WT inh -4.
Screening C=CCn1c(=O)c(C(=O)NC2CC2)c(O)c2cc(OC)c(OC)cc21 returned TRPV1 agonist 0, TRPV1 potentiator -5, KCNH2 3.1 block 32 and hERG WT inh 3.
CCC(=O)Nc1ccc(Nc2ccccc2)cc1 was read as TRPV1 agonist 5, TRPV1 potentiator -21, KCNH2 3.1 block 2 and hERG WT inh -82*.
Screening CCC(=O)Nc1ccnc(-c2cccnc2)n1 returned TRPV1 agonist 1, TRPV1 potentiator -4, KCNH2 3.1 block -108* and hERG WT inh 5.
For Cc1cc(N/N=C/c2ccc(N(C)C)cc2)nc(NCc2ccccc2)n1 the results were TRPV1 agonist -2, TRPV1 potentiator -1, KCNH2 3.1 block -4 and hERG WT inh 1.
COc1cc(/C=N/NC(=O)CCN2CCN(C(c3ccccc3)c3ccccc3)CC2)ccc1O was read as TRPV1 agonist inconclusive, TRPV1 potentiator -10, KCNH2 3.1 block -106* and hERG WT inh -43.
O=[N+]([O-])c1ccc(NC(c2ccccc2)c2ccc3cccnc3c2O)cc1 (stereo unspecified) was read as KCNH2 3.1 block -71* and hERG WT inh -12.
For NC(=O)CC1(c2ccccc2)CCCCC1 the results were KCNH2 3.1 block -1 and hERG WT inh 8.
CSCC[C@H](NC(=O)[C@H](Cc1ccccc1)n1c(=O)[nH]c2ccccc2c1=O)C(=O)N1CCC(C(=O)O)CC1 was read as TRPV1 agonist -3, TRPV1 potentiator -14, KCNH2 3.1 block 0 and hERG WT inh 8.
For O=C(Cc1ccc(Cl)cc1)Nc1ccc(CN2CCCCC2)cc1 the results were TRPV1 agonist 6, TRPV1 potentiator 1, KCNH2 3.1 block -70* and hERG WT inh 21.
`CCOC(=O)N1CCC(N2CCCC(C(=O)c3cccc(OC(C)C)c3)C2)CC1` (stereo unspecified) gave TRPV1 agonist 2, TRPV1 potentiator -1, KCNH2 3.1 block -80* and hERG WT inh 0.
For CCN(CC)CC(O)COc1ccccc1C(=O)CCc1ccccc1 (stereo unspecified) the results were TRPV1 agonist 13, TRPV1 potentiator -2, KCNH2 3.1 block -71* and hERG WT inh 25.
Screening CCN(C[C@H]1N[C@@](CC)(C(=O)OC)[C@H]2C(=O)N(Cc3ccccc3)C(=O)[C@@H]12)C(=O)Nc1ccc(C(F)(F)F)cc1 returned KCNH2 3.1 block -75* and hERG WT inh -5.
CCN(CC)CCCNC(=O)c1cc2c(Cl)nc3ccccc3c2s1 was read as TRPV1 agonist -2, TRPV1 potentiator 0, KCNH2 3.1 block 5 and hERG WT inh 1.
